These results are taken from PubChem BioAssay (EPA / NIEHS).

Inconclusive results are not listed. Calls of active or inactive are those of the source. The calls were made as follows: active = hit-call score of the fitted dose curve at least 0.9, where 1 is the maximum; inconclusive = response in the unintended direction; inactive = score below 0.9.

The target in assay [1] is human Peroxisome Proliferator-activated Receptor alpha (PPARa), PPARA (gene 5465) (UniProt Q07869). Nature of the assay: ATG_PPARa_TRANS: Attagene TRANS-FACTORIAL HepG2 Assay for human Peroxisome Proliferator-activated Receptor alpha (PPARa) (AID 2283001). The gist of the method:
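Transfected HepG2 cells treated with test chemical for 24 h. RNA isolated, reverse-transcribed with oligo(dT), PCR-amplified, FAM-labelled and HpaI-digested. Fragments sized by capillary electrophoresis; gain-of-signal fit relative to DMSO.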

In assay [2] the target is Nuclear receptor subfamily 1 group I member 2 (Homo sapiens) (UniProt O75469). Nature of the assay: ATG_PXR_TRANS: Attagene TRANS-FACTORIAL HepG2 Assay for human Pregnane X Receptor (PXR) (AID 2283008). The procedure, abridged:
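HepG2 transfected (FuGene 6) with GAL4-UAS reporter units + PXR-Gal4 chimera; dosed 24 h. Total RNA → oligo(dT) RT → PCR → 6-FAM primer extension → HpaI cut → CE. Gain-of-signal vs DMSO.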

Assay [3] concerns the target human RAR-related Orphan Receptor beta (RORb), RORB (gene 6096) (UniProt Q92753). Nature of the assay: ATG_RORb_TRANS: Attagene TRANS-FACTORIAL HepG2 Assay for human RAR-related Orphan Receptor beta (RORb) (AID 2283010). The procedure, abridged:
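HepG2, transient MRTU transfection (GAL4-UAS reporters, exogenous NR-Gal4 chimeras); 24 h compound exposure; total RNA → RT-PCR → 6-FAM primer extension → HpaI digest → CE fluorescence. Positive direction vs DMSO baseline.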

The target in assay [4] is human RAR-related Orphan Receptor gamma (RORg), RORC (gene 6097) (UniProt P51449). Nature of the assay: ATG_RORg_TRANS: Attagene TRANS-FACTORIAL HepG2 Assay for human RAR-related Orphan Receptor gamma (RORg) (AID 2283011). The gist of the method:
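Activity is scored as increase in GAL4-UAS reporter mRNA over DMSO, detected by fluorescent RT-PCR and capillary electrophoresis in HepG2 cells transiently expressing a RORg-Gal4 chimera, 24 h after dosing.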

The target of assay [5] is Retinoic acid receptor RXR-alpha (Homo sapiens) (UniProt P19793). Nature of the assay: ATG_RXRa_TRANS: Attagene TRANS-FACTORIAL HepG2 Assay for human Retinoid X Receptor alpha (RXRa) (AID 2283012). The procedure, abridged: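 Read-out: fluorescent reporter-transcript fragments quantified by capillary electrophoresis after RT-PCR. Transiently transfected HepG2 cells carrying GAL4-UAS reporters and NR-GAL4 chimeras were exposed to chemical for 24 h; activity scored as increase over DMSO.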

The target of assay [6] is human Thyroid Receptor alpha (THRa1), THRA (gene 7067) (UniProt P10827). Nature of the assay: ATG_THRa1_TRANS: Attagene TRANS-FACTORIAL HepG2 Assay for human Thyroid Receptor alpha (THRa1) (AID 2283014). The gist of the method: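 First, HepG2 cells receive multiple GAL4-UAS reporter units and the chimeric receptor. They are then dosed for 24 h, after which RNA is reverse-transcribed, amplified, labelled, HpaI-cut and sized by capillary electrophoresis; gain relative to DMSO is scored.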

The target of assay [7] is human Peroxisome Proliferator-activated Receptor delta (PPARd), PPARD (gene 5467) (UniProt Q03181). Nature of the assay: ATG_PPARd_TRANS: Attagene TRANS-FACTORIAL HepG2 Assay for human Peroxisome Proliferator-activated Receptor delta (PPARd) (AID 2283002). The gist of the method: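 Cell-based TRANS reporter: HepG2, transient MRTU transfection, 24 h exposure. Readout = reporter mRNA (RT-PCR/CE, 6-FAM). Gain-of-signal fit vs DMSO control.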

Assay [8] addresses Retinoic acid receptor alpha (Homo sapiens) (UniProt P10276). Nature of the assay: ATG_RARa_TRANS: Attagene TRANS-FACTORIAL HepG2 Assay for human Retinoic Acid Receptor alpha (RARa) (AID 2283005). The gist of the method: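 Reporter transcripts, measured by RT-PCR with fluorescent labeling and capillary electrophoresis after 24 h dosing, reflect activity of an exogenous human RARa–GAL4 fusion in transiently transfected HepG2. Fitted for increase relative to DMSO.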

The target of assay [9] is Peroxisome proliferator-activated receptor gamma (Homo sapiens) (UniProt P37231). The assay can be described thus: ATG_PPARg_TRANS: Attagene TRANS-FACTORIAL HepG2 Assay for human Peroxisome Proliferator-activated Receptor-gamma (PPARg) (AID 2283007). The procedure, abridged: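 Transient transfection of HepG2 with GAL4-UAS-driven reporter units; chemical dosing 24 h; total RNA → oligo(dT) RT → PCR with reporter primers → 6-FAM primer extension → HpaI digest 2 h 37 C → capillary electrophoresis. Positive direction vs DMSO.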

Assay [10] deals with human Retinoic Acid Receptor gamma (RARg), RARG (gene 5916) (UniProt P13631). Nature of the assay: ATG_RARg_TRANS: Attagene TRANS-FACTORIAL HepG2 Assay for human Retinoic Acid Receptor gamma (RARg) (AID 2283009). The gist of the method:
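Readout: reporter transcript levels via RT-PCR, 6-FAM primer-extension labelling, HpaI digestion and capillary electrophoresis. Cells: HepG2 carrying transfected RARg-GAL4 chimera plus UAS reporter set. Dosing 24 h; DMSO negative control.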

The target of assay [11] is human Retinoid X Receptor beta (RXRb), RXRB (gene 6257) (UniProt P28702). Nature of the assay: ATG_RXRb_TRANS: Attagene TRANS-FACTORIAL HepG2 Assay for human Retinoid X Receptor beta (RXRb) (AID 2283013). The gist of the method:
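Read-out: reporter mRNA induction via RT-PCR plus capillary electrophoresis fluorescence, analysed as signal increase relative to DMSO. Cells were human HepG2, transiently transfected with GAL4-UAS reporter constructs and chimeric receptor-Gal4 fusions, dosed for 24 h.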

Assay [12] has as its target human Retinoic Acid Receptor beta (RARb), RARB (gene 5915) (UniProt P10826). Nature of the assay: ATG_RARb_TRANS: Attagene TRANS-FACTORIAL HepG2 Assay for human Retinoic Acid Receptor beta (AID 2283004). The procedure, abridged:
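HepG2, transient MRTU transfection, NR–Gal4 chimera, 24 h treatment; RT-PCR plus CE fluorescence detection of reporter mRNA; gain of signal vs DMSO.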

Sequence of human RAR-related Orphan Receptor gamma (RORg), RORC (gene 6097) (P51449 whole entry, looked up, the tested form may be a part): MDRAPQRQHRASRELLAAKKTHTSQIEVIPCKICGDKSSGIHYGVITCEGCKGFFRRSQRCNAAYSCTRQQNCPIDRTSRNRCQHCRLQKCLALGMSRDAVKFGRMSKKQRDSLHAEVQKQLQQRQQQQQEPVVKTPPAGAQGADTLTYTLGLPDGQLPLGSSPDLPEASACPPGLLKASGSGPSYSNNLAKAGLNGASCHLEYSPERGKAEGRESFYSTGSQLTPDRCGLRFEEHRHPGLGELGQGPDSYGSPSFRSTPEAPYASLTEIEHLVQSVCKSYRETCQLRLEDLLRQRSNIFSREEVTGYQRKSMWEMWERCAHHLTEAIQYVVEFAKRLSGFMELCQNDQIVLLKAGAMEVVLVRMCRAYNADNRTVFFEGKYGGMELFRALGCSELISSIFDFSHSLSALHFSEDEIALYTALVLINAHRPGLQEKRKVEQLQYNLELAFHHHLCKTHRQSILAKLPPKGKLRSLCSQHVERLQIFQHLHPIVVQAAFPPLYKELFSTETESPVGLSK
Sequence of human Retinoid X Receptor beta (RXRb), RXRB (gene 6257) (P28702 whole entry, looked up, the tested form may be a part): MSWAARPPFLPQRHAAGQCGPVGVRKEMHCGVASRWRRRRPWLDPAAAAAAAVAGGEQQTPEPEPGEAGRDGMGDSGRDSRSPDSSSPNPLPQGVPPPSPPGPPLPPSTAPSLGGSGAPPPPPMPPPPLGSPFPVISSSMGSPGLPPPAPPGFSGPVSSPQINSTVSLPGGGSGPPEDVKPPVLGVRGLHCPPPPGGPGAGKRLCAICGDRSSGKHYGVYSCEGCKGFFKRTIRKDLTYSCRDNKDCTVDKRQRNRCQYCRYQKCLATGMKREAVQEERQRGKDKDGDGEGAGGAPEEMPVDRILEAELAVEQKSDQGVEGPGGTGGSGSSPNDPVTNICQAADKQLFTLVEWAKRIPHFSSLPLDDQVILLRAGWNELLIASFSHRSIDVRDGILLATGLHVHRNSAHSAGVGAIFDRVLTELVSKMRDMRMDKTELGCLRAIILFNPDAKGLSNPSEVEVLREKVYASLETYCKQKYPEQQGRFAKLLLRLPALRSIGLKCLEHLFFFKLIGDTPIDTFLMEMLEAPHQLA
Sequence of Retinoic acid receptor RXR-alpha (Homo sapiens) (P19793 whole entry, looked up, the tested form may be a part): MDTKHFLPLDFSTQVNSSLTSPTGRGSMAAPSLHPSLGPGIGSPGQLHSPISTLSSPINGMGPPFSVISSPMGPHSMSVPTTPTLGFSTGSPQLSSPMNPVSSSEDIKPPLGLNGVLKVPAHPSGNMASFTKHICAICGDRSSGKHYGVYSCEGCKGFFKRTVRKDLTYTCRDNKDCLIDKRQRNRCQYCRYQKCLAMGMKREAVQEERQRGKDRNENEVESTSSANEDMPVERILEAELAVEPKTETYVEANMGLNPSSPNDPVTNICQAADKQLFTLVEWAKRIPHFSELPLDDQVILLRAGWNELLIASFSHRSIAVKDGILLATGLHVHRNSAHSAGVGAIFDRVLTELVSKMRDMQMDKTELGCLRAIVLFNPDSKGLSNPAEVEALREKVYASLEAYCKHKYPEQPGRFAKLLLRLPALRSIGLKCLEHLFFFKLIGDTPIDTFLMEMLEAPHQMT
Sequence of Nuclear receptor subfamily 1 group I member 2 (Homo sapiens) (O75469 whole entry, looked up, the tested form may be a part): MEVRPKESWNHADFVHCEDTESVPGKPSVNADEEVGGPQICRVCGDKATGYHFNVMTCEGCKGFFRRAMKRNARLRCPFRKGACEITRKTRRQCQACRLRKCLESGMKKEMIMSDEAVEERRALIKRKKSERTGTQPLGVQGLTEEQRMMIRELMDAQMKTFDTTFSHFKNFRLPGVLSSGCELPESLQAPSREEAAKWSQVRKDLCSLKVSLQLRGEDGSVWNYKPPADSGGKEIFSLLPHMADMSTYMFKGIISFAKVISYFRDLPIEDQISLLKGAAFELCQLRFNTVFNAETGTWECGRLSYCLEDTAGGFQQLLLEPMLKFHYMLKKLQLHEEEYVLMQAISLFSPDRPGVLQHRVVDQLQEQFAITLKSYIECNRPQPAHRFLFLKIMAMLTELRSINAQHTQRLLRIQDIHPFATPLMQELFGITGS
Sequence of Peroxisome proliferator-activated receptor gamma (Homo sapiens) (P37231 whole entry, looked up, the tested form may be a part): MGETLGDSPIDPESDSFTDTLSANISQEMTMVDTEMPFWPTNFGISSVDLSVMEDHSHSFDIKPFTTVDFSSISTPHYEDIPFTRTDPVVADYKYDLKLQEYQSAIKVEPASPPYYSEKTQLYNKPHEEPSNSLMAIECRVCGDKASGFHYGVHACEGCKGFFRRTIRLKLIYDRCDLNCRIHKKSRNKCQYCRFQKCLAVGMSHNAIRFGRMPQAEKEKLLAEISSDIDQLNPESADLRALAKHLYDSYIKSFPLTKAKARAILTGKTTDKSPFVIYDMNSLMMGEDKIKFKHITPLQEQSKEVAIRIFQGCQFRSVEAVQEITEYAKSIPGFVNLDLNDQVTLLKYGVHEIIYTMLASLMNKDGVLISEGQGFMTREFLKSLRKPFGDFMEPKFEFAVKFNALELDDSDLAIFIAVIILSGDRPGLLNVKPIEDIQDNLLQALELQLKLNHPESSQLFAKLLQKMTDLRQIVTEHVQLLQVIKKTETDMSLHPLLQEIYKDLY
Sequence of human RAR-related Orphan Receptor beta (RORb), RORB (gene 6096) (Q92753 whole entry, looked up, the tested form may be a part): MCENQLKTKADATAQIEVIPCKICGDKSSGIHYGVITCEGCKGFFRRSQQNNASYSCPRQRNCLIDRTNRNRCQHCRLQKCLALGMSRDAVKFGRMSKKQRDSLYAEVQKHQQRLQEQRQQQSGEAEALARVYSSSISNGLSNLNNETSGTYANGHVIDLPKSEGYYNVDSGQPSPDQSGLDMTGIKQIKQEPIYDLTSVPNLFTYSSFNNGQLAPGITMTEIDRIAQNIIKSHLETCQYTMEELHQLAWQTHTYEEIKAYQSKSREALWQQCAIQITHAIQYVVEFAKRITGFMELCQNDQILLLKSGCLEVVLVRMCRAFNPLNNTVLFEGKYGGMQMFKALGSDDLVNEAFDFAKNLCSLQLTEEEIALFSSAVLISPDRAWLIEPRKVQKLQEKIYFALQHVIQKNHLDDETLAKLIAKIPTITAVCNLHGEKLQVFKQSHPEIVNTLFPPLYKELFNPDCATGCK
Sequence of human Thyroid Receptor alpha (THRa1), THRA (gene 7067) (P10827 whole entry, looked up, the tested form may be a part): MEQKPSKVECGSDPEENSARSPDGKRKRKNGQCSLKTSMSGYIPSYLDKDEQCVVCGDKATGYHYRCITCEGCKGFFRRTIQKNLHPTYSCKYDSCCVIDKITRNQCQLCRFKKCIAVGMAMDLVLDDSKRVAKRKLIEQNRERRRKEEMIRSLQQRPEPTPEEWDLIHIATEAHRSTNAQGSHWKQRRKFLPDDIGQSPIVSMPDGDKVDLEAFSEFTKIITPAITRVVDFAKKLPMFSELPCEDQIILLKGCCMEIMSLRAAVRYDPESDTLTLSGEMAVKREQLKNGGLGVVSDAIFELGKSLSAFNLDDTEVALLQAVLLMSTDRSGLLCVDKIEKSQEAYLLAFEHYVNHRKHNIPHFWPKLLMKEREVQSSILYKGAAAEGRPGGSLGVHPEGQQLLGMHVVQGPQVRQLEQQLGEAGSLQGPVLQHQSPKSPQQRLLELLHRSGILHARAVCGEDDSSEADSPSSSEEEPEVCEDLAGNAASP
Sequence of human Retinoic Acid Receptor gamma (RARg), RARG (gene 5916) (P13631 whole entry, looked up, the tested form may be a part): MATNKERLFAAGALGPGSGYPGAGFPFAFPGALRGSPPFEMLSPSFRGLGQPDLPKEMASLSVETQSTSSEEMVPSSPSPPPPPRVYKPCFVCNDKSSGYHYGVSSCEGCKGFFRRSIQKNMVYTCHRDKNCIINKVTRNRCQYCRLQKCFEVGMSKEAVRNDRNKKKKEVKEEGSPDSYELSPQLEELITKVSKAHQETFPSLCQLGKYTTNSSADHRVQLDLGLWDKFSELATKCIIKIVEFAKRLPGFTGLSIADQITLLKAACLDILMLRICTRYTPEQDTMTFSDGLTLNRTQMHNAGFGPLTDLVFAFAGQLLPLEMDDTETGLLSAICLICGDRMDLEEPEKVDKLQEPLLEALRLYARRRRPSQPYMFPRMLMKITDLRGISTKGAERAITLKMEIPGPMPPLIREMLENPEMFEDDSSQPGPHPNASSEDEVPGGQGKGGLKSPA
Sequence of Retinoic acid receptor alpha (Homo sapiens) (P10276 whole entry, looked up, the tested form may be a part): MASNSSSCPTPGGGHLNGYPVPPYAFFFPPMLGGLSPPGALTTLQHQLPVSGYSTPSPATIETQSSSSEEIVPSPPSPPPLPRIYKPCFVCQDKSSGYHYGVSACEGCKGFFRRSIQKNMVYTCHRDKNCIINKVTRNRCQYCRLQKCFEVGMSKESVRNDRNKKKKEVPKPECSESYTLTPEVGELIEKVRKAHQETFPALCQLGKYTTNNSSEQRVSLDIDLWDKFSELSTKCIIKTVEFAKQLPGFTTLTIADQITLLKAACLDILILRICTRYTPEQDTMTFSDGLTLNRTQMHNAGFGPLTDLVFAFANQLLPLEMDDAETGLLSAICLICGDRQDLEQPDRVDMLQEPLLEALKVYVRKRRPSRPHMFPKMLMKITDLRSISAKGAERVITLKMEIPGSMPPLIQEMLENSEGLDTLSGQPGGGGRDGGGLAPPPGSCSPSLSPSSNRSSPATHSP
Sequence of human Retinoic Acid Receptor beta (RARb), RARB (gene 5915) (P10826 whole entry, looked up, the tested form may be a part): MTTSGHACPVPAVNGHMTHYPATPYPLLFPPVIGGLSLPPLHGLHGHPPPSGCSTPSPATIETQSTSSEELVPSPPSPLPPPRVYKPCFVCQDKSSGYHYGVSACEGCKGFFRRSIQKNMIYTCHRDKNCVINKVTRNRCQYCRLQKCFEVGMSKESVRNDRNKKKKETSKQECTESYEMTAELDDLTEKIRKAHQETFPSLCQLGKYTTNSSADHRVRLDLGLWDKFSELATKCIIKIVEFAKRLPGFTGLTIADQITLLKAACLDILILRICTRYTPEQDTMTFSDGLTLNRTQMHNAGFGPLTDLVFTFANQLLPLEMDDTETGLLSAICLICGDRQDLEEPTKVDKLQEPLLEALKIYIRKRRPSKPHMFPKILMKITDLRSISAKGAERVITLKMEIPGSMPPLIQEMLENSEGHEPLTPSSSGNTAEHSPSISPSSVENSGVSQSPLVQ

Regarding `CC(=O)CC(=O)N(C)C`, the call in [1], in assay [2], in assay [3], in assay [4], in [5] and in assay [6] was inactive.
Consider `CCCCCCCCCCCCOC(C)=O`, for which the call in assay [7], in assay [8], in [9], in assay [2], in assay [10] and in assay [4] was inactive. Moreover, the compound was classed as inactive in [11].
On to `CCCCCCCCCCCCCC(=O)OCC`, for which the outcome in assay [7], in assay [12], in assay [8], in assay [10], in assay [4] and in assay [6] was inactive.
Turning to `NCCN1CCNCC1`, the outcome in assay [7], in assay [12], in assay [9], in [2], in [10] and in [3] was inactive. Moreover, the compound was classed as inactive in [4]. Moreover, the AC50 in assay [11] is 25.3 µM (active).
Turning to `CC(=O)CC(C)(C)C1CCCCC1`, the compound was called inactive in assay [7], in assay [12], in [8], in [2], in assay [10] and in assay [5]. For the same compound, the result in [11] and in assay [6] was inactive.
Turning to `CC(CO)c1ccccc1` (configuration not stated), the outcome in assay [1], in assay [2], in [4], in [11] and in [6] was inactive.
Take `NC(=O)c1cnccn1`: the outcome in assay [1], in assay [2], in assay [5] and in assay [11] was inactive.
For `CC(=O)Nc1cc(S(=O)(=O)O)cc2cc(S(=O)(=O)O)c(N=Nc3ccccc3)c(O)c12`, the call in [7], in assay [9], in [2], in [10], in [4] and in assay [5] was inactive. The outcome in assay [11] and in assay [6] was inactive.
In the case of `NNC(=O)OCc1ccccc1`, the compound was called inactive in [7], in assay [9], in assay [2], in assay [3], in assay [4] and in [5]. The compound was classed as inactive in [11] and in assay [6].
For the compound `CC12CCC(C1)C(C)(C)C2O` (configuration not stated), the compound was called inactive in assay [7], in [12], in [2], in assay [4], in assay [5] and in [11].
Take `CC/C=C\CCOC(=O)C(C)C`: the compound was called inactive in [7], in assay [8], in assay [9], in assay [3], in assay [11] and in [6].
As for `CCCCCCCCOS(=O)(=O)O`, the result in assay [1], in assay [4] and in assay [5] was inactive. Further, the half-maximal activity concentration (AC50) is 47.6 µM (active) in assay [9] and 100 µM (active) in assay [11].
As for `C=C(C)C(=O)OCCOCCOC(=O)C(=C)C`, the result in assay [1], in [2], in assay [5] and in assay [11] was inactive.
For the compound `COc1ccc(C(C)=O)cc1`, the compound was classed as inactive in assay [1], in assay [2], in assay [3], in [4], in assay [5] and in assay [6].
In the case of `[Cu+]`, the compound was called inactive in assay [7], in assay [12], in [8], in assay [9], in assay [2] and in [10]. In addition, the call in [3], in assay [4], in [5] and in assay [6] was inactive.
As for `OC[C@H]1O[C@@H](O[C@H]2[C@H](O)[C@@H](O)[C@H](O)O[C@@H]2CO)[C@H](O)[C@@H](O)[C@H]1O`, the compound was called inactive in assay [7], in assay [12], in [2], in assay [3], in [5] and in assay [11]. Further, the result in [6] was inactive.
`[Cl][Dy]([Cl])[Cl]`: the call in [1], in assay [2], in assay [5], in assay [11] and in assay [6] was inactive.
Regarding `O=C(O)CS`, the compound was classed as inactive in assay [1], in [2] and in assay [10].
Take `C=CC(O)CCCCC` (configuration not stated): the compound was called inactive in assay [1], in [9], in assay [2] and in [6].
For the compound `N#CCCCC(C#N)CCC#N` (configuration not stated), the call in assay [7], in assay [12], in [2], in assay [10], in assay [5] and in assay [11] was inactive. In addition, in assay [6], the compound was classed as inactive.
On to `CCCCCCCC(=O)N(C)C`, for which the result in assay [7], in assay [9], in assay [2], in assay [10], in [5] and in [6] was inactive.
For the compound `CCC(=O)OC/C=C(\C)CCC=C(C)C`, the compound was called inactive in assay [7], in [9], in [2], in assay [4] and in assay [6].
For the compound `CCC(C)(C)C1CCC(OC)CC1` (configuration not stated), the compound was called inactive in assay [7], in assay [9], in [11] and in assay [6]. The concentration at half-maximal activity (AC50) in [2] is 8.16 µM (active).
For the compound `CC(C)COC(=O)c1ccccc1O`, the compound was classed as inactive in [7], in assay [2], in assay [4], in assay [5], in [11] and in assay [6].
For `CC(=O)N(C)C`, the compound was called inactive in [7] and in [2].
